Screens (PubChem)
Shown is part of a subset that was picked to be rich in hits.
TbPYK inhibitor – blocks Trypanosoma brucei pyruvate kinase; TbPYK enzyme, Kinase-Glo Plus ATP luminescence, 45 min; Potency, µM (top dose mostly 76.8 µM), for inactives: at the top dose activity, negative = inhibition, hits mostly inhibitors; actives 0.12% (n = 410,000); AID 624173; note: potency is the fitted concentration of half-maximal effect; % is set by controls: 0 for no effect and ±100 for the full control effect; nearly all actives have a fitted effect of over 50% in size
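Luminescent Kinase-Glo Plus end-point after 45 min room-temperature reaction of T. brucei pyruvate kinase started with 130 uM ADP (final). Buffer TEA 50 mM pH 7.2 with KCl, MgCl2, BSA, Tween-20; titration-based qHTS with fitted concentration-effect curves.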
Cycloheximide cs – counter-screen for Shiga toxin inhibitors: cycloheximide protein synthesis inhibition; cell reporter, cycloheximide protein synthesis inhibition counterscreen; max response, %; actives 12% (n = 300,000); in the data active = max response mostly above about 13%, no sharp cut-off; inactive = mostly below about 14%; note: read at 38.3 µM for the half of the compounds with a filed dose; 0% is about no effect
FBPA Giardia inh – blocks Giardia fructose-bisphosphate aldolase activity; A8B2U2; purified Giardia FBPA; Potency, µM (titrated, usually from 59.6 µM), for the others: at the top dose activity, negative = inhibition, usual class: inhibitors; actives 0.71% (n = 290,000); note: potency is the fitted concentration of half-maximal effect; % is set by controls: 0 for no effect and ±100 for the full control effect; nearly all actives have a fitted effect of over 55% in size
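Giardia FBPA (40 nM reagent) was preincubated 10 min at RT with compound (up to 57.5 uM final), then substrate plus GAPDH/TPI/NAD/arsenate coupling system with diaphorase/resazurin was added; resorufin fluorescence (525/598 nm) was read after 20 min.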
LmPK inh – LmPK (Leishmania mexicana) enzyme inhibition; Q27686; purified LmPK, Kinase-Glo ATP luminescence, 1 h; Potency, µM (doses to about 57.5 µM), inactives show at the highest dose activity change, negative = inhibition, hits mostly inhibitors; actives 0.37% (n = 290,000); note: potency is the fitted concentration of half-maximal effect; % is set by controls: 0 for no effect and ±100 for the full control effect
Target sequence (Q27686 whole entry, looked up): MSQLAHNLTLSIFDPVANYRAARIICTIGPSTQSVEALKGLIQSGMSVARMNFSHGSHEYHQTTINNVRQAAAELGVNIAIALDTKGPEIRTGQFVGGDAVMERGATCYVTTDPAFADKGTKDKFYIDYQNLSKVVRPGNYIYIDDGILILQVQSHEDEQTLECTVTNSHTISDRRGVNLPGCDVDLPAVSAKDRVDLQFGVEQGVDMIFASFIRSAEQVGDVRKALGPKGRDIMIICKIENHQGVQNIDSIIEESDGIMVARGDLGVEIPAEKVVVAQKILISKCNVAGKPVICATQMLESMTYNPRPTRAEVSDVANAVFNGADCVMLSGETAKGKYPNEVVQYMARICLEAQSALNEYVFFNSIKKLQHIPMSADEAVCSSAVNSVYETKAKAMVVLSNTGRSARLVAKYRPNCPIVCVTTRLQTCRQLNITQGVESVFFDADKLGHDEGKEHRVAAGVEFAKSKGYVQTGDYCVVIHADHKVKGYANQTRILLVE
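Kinase-Glo luminescence read after 1 h RT reaction of 0.1 nM LmPK with 0.5 mM PEP and 0.1 mM ADP. Activity scaled between uninhibited and enzyme-free controls.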
Sm TGR block – S. mansoni TGR enzyme inhibition. Q962Y6. purified TGR, DTNB reduction, TNB absorbance 405 nm. Potency, µM (highest dose often 114 µM), for inactives: at the highest dose activity change, negative = inhibition, most hits filed as inhibitors. actives 3% (n = 360,000); note: potency is the fitted concentration of half-maximal effect; % is set by controls: 0 for no effect and ±100 for the full control effect; nearly all actives have a fitted effect of over 60% in size
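First, TGR (20 nM dispensed) and NADPH were mixed with compound. Second, a 15 min room-temperature incubation followed. Third, further NADPH and then DTNB were added to start the reaction. Finally, TNB absorbance was monitored kinetically.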
Shiga inhibitor – inhibitors of Shiga toxin in Vero cells. Vero cells, Shiga toxin protein synthesis inhibition reporter. actives 9.2% (n = 290,000). inhibition, % at 38.7 µM; in the data active = inhibition mostly above about 28%, no sharp cut-off; inactive = mostly below about 43%; note: 0% is about no effect
Starred values were filed as active, the others as inactive; [ ] = another dose, or the depositor's remark. Unless noted, calls come from the whole dose curve; as a rule, active = well fitted curve in the direction sought with a large enough effect; inconclusive = small, poorly fitted or top-dose-only effect, or another doubt; inactive = no such curve, though single readings can be large; an effect the other way counts as inactive or inconclusive.

`CNc1snc(C)c1C(=O)OC(C)C(=O)NCc1ccccc1` (centres undefined) gave TbPYK inhibitor 2% and Sm TGR block 5%.
For COc1cc(/C=N/NC(=O)c2ccccn2)ccc1OC(=O)c1ccc(Br)cc1 the results were TbPYK inhibitor -6%, Cycloheximide cs 25*, FBPA Giardia inh 10%, LmPK inh -4%, Sm TGR block 0% and Shiga inhibitor 41.
Screening O=C(CSc1ncc(-c2ccc(F)cc2)n1Cc1ccco1)Nc1ccc2c(c1)OCO2 returned TbPYK inhibitor 4%, Cycloheximide cs 39*, FBPA Giardia inh -6%, LmPK inh -2%, Sm TGR block -10% and Shiga inhibitor 110*.
Screening COc1ccc(NC(=O)Nc2cccc(F)c2)c(OC)c1 returned TbPYK inhibitor 3%, Cycloheximide cs 17*, FBPA Giardia inh -14%, LmPK inh -3%, Sm TGR block 9% and Shiga inhibitor 46.
Screening O=C(NCc1csc(-c2cccs2)n1)C1CCCCC1 returned TbPYK inhibitor 5%, Cycloheximide cs 29*, FBPA Giardia inh 4%, LmPK inh -5%, Sm TGR block 13% and Shiga inhibitor 76*.
`COc1ccc(C(=O)N(Cc2cc(OC)c(OC)c(OC)c2)CC2CCCO2)cc1` (centres undefined) gave TbPYK inhibitor -1% and Sm TGR block 1%.
Screening Cn1cccc1/C=N/NC(=O)c1sc2ccccc2c1Cl returned TbPYK inhibitor 1%, Cycloheximide cs 40*, FBPA Giardia inh -3%, LmPK inh 2%, Sm TGR block 2% and Shiga inhibitor 66.
CC(=O)Nc1sc(C)c(C)c1CN1CCN(Cc2ccccc2)CC1 was read as TbPYK inhibitor -1%, Cycloheximide cs 11, FBPA Giardia inh 4%, LmPK inh -1%, Sm TGR block inconclusive and Shiga inhibitor 10.
For COC(=O)c1cc(NC(=O)C2COc3ccccc3O2)cc(C(=O)OC)c1 (centres undefined) the results were TbPYK inhibitor -4%, Cycloheximide cs -1, FBPA Giardia inh -3%, LmPK inh 4%, Sm TGR block 0% and Shiga inhibitor 17.
Screening COC(=O)Cn1cnc2c(nnn2-c2cccc(OC)c2)c1=O returned TbPYK inhibitor 1%, Cycloheximide cs 1, FBPA Giardia inh -8%, LmPK inh 8%, Sm TGR block -20% and Shiga inhibitor 2.
Cc1ccc(CNC(=O)c2cc(S(=O)(=O)N3CCCCC3)cn2C)cc1 was read as TbPYK inhibitor 0% and Sm TGR block 4%.
`CN(C)c1ccc(CNC(=O)C2CCN(S(=O)(=O)c3ccc4[nH]c(=O)ccc4c3)CC2)cc1` gave TbPYK inhibitor -7% and Sm TGR block -2%.
Cc1ccc(CNC(=O)C2CCCN(S(=O)(=O)N3CC(C)CC(C)C3)C2)cc1 (centres undefined) was read as TbPYK inhibitor 0%, Cycloheximide cs -4, LmPK inh -3%, Sm TGR block 7% and Shiga inhibitor -2.
For CC(C)C(NC(=O)c1ccc(Cl)cc1)C(=O)NCC1CCCO1 (centres undefined) the results were TbPYK inhibitor -4%, Cycloheximide cs -5, FBPA Giardia inh 4%, LmPK inh 2%, Sm TGR block 0% and Shiga inhibitor -4.
Screening N#Cc1nccnc1S(=O)(=O)c1cccs1 returned TbPYK inhibitor 11%, Cycloheximide cs -2, FBPA Giardia inh -25%, LmPK inh 17%, Sm TGR block 0.1µM* and Shiga inhibitor 2.
Screening CCCCn1nc(C(=O)Nc2ccccc2N2CCCC2)c2ccccc2c1=O returned TbPYK inhibitor 0% and Sm TGR block -16%.
Screening COc1ccccc1NC(=O)Cn1nc(-c2ccc(Cl)cc2)c2ccccc2c1=O returned TbPYK inhibitor 0%, Cycloheximide cs 16*, FBPA Giardia inh 5%, LmPK inh 0%, Sm TGR block -12% and Shiga inhibitor -4.
`Fc1ccc(-n2nnc(-c3cccnc3)n2)cc1` gave TbPYK inhibitor -2%, Cycloheximide cs 42*, FBPA Giardia inh 8%, LmPK inh -18%, Sm TGR block -23% and Shiga inhibitor 70*.
CN(C(=O)c1ccno1)c1nnc(-c2ccccn2)s1 was read as TbPYK inhibitor -15%, Cycloheximide cs 3, FBPA Giardia inh inconclusive, LmPK inh 0%, Sm TGR block 0% and Shiga inhibitor 22.
Screening COc1cc(/C=N/NC(=O)c2cccs2)ccc1OCc1ccccc1 returned Cycloheximide cs 28*, FBPA Giardia inh -2%, LmPK inh 1%, Sm TGR block 3% and Shiga inhibitor 53*.
Screening CCC[C@H]1CC(=O)C=C(c2ccc(OC)cc2)ON1C(=O)OC(C)(C)C returned TbPYK inhibitor -3%.
Screening CC(NC(=O)CN1C(=O)COc2ccc(Cl)cc21)c1ccccc1 (centres undefined) returned TbPYK inhibitor 0% and Sm TGR block 4%.
`CCc1cc2c(=O)c(-c3nc4ccccc4[nH]3)coc2c(CN2CCCCC2)c1O` gave TbPYK inhibitor 5%, Cycloheximide cs 27*, FBPA Giardia inh -16%, LmPK inh 6%, Sm TGR block 5% and Shiga inhibitor 35.
Cc1ccc(/C=C/C(=O)NCCCc2ccccc2)cc1 was read as TbPYK inhibitor -8%, Cycloheximide cs 19*, FBPA Giardia inh -3%, LmPK inh 2%, Sm TGR block -3% and Shiga inhibitor 14.
For CSc1cccc(NS(=O)(=O)c2ccc(C(C)=O)cc2)c1 the results were TbPYK inhibitor 3%, Cycloheximide cs -2, FBPA Giardia inh 3%, LmPK inh 3%, Sm TGR block 16% and Shiga inhibitor 19.
Screening CCCC(=O)N1CCN(c2nc3ccc(Cl)cc3s2)CC1 returned TbPYK inhibitor 2%, Cycloheximide cs 43*, LmPK inh -8%, Sm TGR block -13% and Shiga inhibitor 50*.
For N#C/C(=C(/N)Sc1ccc(N)cc1)c1ccccc1C(F)(F)F the results were Cycloheximide cs 2, FBPA Giardia inh 0% and Shiga inhibitor 16.
